Only some compounds are listed: those with a hit (about 12% of all), similar ones and a draw of the others.
SARS PLP yeast: SARS-CoV PLP inhibition in yeast; S. cerevisiae expressing SARS-CoV PLpro, growth rescue; AID 485353; hit rate 0.19% among 330,000; Potency, µM (titrated, usually from 32.9 µM), inactives show at the highest dose activity, positive = growth rescue, hits mostly activators; calls by dose curve; also: 0% is about no effect; nearly all actives have a fitted effect of over 55% in size
Pf growth 48h: inhibits P. falciparum growth in the first generation, 48 h; P. falciparum luciferase growth in erythrocytes, 48 h; Potency, µM (highest dose often 28.7 µM), for the others: at the top dose activity change, negative = inhibition, actives largely listed as inhibitors; hit rate 5.9% among 310,000; also: % is scaled to controls: 0 for no effect and ±100 for the full control effect
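Luciferase-expressing P. falciparum in infected erythrocytes (2% hematocrit, 0.1% parasitemia final) in RPMI 1640/0.5% Albumax were exposed to compound for 48 hours at 37 C, 5% CO2; growth read as luminescence.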
AMA1 RON2 block: disrupts binding of P. falciparum AMA1 to RON2; AlphaScreen AMA1-biotinylated RON2 peptide binding; Potency, µM (top dose mostly 58.2 µM), for the others: top-dose activity change, negative = inhibition, usual class: inhibitors; hit rate 0.2% among 360,000; AID 720542;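 also: 0% = vehicle wells and -100% = peptide control; nearly all actives have a fitted effect of over 45% in size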
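AMA1 (3D7) with his tag at 25 nM final met compounds first, then biotinylated RON2 peptide at 25 nM; detection used donor plus acceptor beads, 10 µg/mL apiece, read by AlphaScreen after 30 min at room temperature.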
NS1 function inh: influenza NS1 inhibition. AID 2326. hit rate 0.4% among 270,000. Potency, µM (highest dose often 46.1 µM), without a hit: top-dose activity, positive = more growth; calls by dose curve; also: actives are rising curves; nearly all actives have a fitted effect of over 50% in size
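S. cerevisiae expressing influenza A NS1, grown in glucose, washed, then diluted 1:100 into pH 6.0 -URA galactose medium with 23 nl compound. Growth recovery read as OD600; NS1-free strain serves as control.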
Pf growth 96h: inhibits malaria parasite growth, 96 h; Potency, µM (top dose mostly 28.7 µM), inactives show at the highest dose activity change, negative = inhibition, actives largely listed as inhibitors; hit rate 6.9% among 320,000; AID 504834; P. falciparum luciferase reporter growth, 96 h; also: % is scaled to controls: 0 for no effect and ±100 for the full control effect
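Erythrocytes infected with luciferase-expressing P. falciparum were dispensed at 2% hematocrit and 0.05% parasitemia (final), then incubated with compounds 96 hours at 37 C in 5% CO2. Luminescence after detection reagent addition reported growth.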
HCV inh: HCV inhibition; Huh7.5.1 HCVcc-Cre infection, luciferase reporter, 44 h; Potency, µM (titrated, usually from 41.8 µM), for the others: at the top dose activity change, negative = inhibition, most hits filed as inhibitors; hit rate 3.4% among 340,000; AID 651820; also: % is scaled to controls: 0 for no effect and ±100 for the full control effect
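A cell-based infection assay in which seeded cells (1,000 per well) receive test compound after 4 h, are inoculated with HCVcc-Cre at approximately 0.5 moi, and are incubated 44 h before luminescence detection.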
The depositor's hits bear a star; ? = inconclusive; · = not tested or not shown; ! = not active in a repeat; [ ] = remark or other dose. Unless noted, calls follow the shape of the dose curve; as a rule, active = well fitted curve in the direction sought with a large enough effect; inconclusive = small, poorly fitted or top-dose-only effect, or another doubt; inactive = no such curve, though single readings can be large; an effect the other way counts as inactive or inconclusive. Potency is read from the fitted curve at half-maximal effect.

SMILES	SARS PLP yeast	Pf growth 48h	AMA1 RON2 block	NS1 function inh	Pf growth 96h	HCV inh
CCN(CC)c1ccc(C(=O)OCc2cc(=O)oc3cc(O)ccc23)cc1	-10%	?	-10%	11%	4.7µM*	22µM*
CCOc1ccc(NCc2nnc(SCC(=O)Nc3cc(C)on3)n2-c2ccccc2OC)cc1	25%	?	-6%	-7%	15%	?
Cc1ccc(S(=O)(=O)N2CCOCC2)cc1NC(=O)CNCC1CCCCC1	2%	6%	-3%	·	?	-10%
O=C(CCNC(=O)c1ccco1)NCCc1c[nH]c2ccccc12	1%	·	4%	·	·	10%
COc1cccc(CNCCc2ccc3c(c2)OCO3)c1OC	2%	-12%	-30%	-2%	?	4%
Fc1ccc(-n2nnnc2-c2cnc(-c3cccs3)nc2C(F)(F)F)cc1	-12%	?	-1%	2%	5.2µM*	10µM*
CCOc1ccc(-n2cc(-c3ccc(OC)c(OC)c3)[nH]c2=S)cc1	-2%	?	60%	·	-12%	-14%
O=C(Nc1ccc(Cl)cc1Cl)C1CCC(=O)N1Cc1ccccc1Cl (stereo unspecified)	4%	?	-3%	8%	8.3µM*	7%
O=C(NNS(=O)(=O)c1ccc(F)cc1)C1CC(c2cccnc2)=NO1 (stereo unspecified)	-2%	55%	-2%	·	154%	10%
COc1ccc(/C(N)=N/OC(=O)c2ccc(OC)c([N+](=O)[O-])c2)cc1OC	-1%	?	0%	0%	32%[5.75 µM]	35µM*
COCCn1cnc2c(c1=O)c1nc3ccccc3nc1n2/N=C/c1ccc(OC)c(OC)c1	1%	1.7µM*	16%	6%	2.6µM*	-10%
CCOc1ccc(C(C)=O)cc1CN1C(=O)NC2(CCCCCC2)C1=O	2%	2.3µM*	12%	10%	4.7µM*	-1%
CCOC(=O)C1=C(C)N=c2s/c(=C\c3ccc(OCC(=O)O)cc3)c(=O)n2C1c1ccccc1OC (stereo unspecified)	2%	1µM*	-10%	6%	18%	4%
O=C(COC(=O)c1cc(=O)[nH]c2ccccc12)Nc1ccccc1F	-10%	·	-5%	·	·	2%
CCOc1ccc(C(CC(=O)O)NC(=O)c2cccs2)cc1OC (stereo unspecified)	-1%	8%	14%	-1%	150%	8%
CCCCc1nc(SCC(=O)N2CCOCC2)c2c(=O)n(C)c(=O)n(C)c2n1	3%	12%	-11%	0%	10%	-10%
CCCNC(=O)C1(C)CCCN(Cc2c3ccccc3nn2C)C1 (stereo unspecified)	·	·	0%	·	·	·
Oc1ccccc1C=NN=C1c2ccccc2-c2ccccc21	·	·	-21%	·	·	8.9µM*
O=C(Cn1ncc2c([nH]c3ccccc32)c1=O)N1CCN(c2ccccn2)CC1	-1%	-14%	10%	14%	1.3µM*	14%
CC(C)CCN1CCN(Cc2nc3ccccc3s2)CC1CCO (stereo unspecified)	0%	4%	-7%	0%	0%	-14%
CC(C)(C)C(=O)Cn1ncc(N2CCOCC2)c(Cl)c1=O	0%	·	-1%	-1%	39%	-3%
N#Cc1cc(C#N)c(N2CCN(c3cccc(Cl)n3)CC2)nc1N	?	3.7µM*	37%	6%	1.7µM*	11µM*
C=CCn1c(SCc2c(C)noc2C)nc2cc(C(=O)O)ccc2c1=O	1%	-7%	-2%	5%	·	22%
COCCCNC(=O)CNC(=S)N(Cc1ccccc1)Cc1cccnc1	1%	36%	-5%	·	10µM*	10%
CC(=O)N1CCCc2cc(S(=O)(=O)N(C)Cc3ccccc3)ccc21	2%	-16%	0%	1%	?	35µM*
SMILES	SARS PLP yeast	Pf growth 48h	AMA1 RON2 block	NS1 function inh	Pf growth 96h	HCV inh
Cc1cc(C)c[n+](C2=C([O-])c3ccccc3C(=O)/C2=N\S(=O)(=O)c2cccs2)c1	2%	1.9µM*	-4%	2%	?	?
COc1ccccc1NC(=O)Nc1ccc(Cl)c(S(=O)(=O)Nc2ccccc2OC)c1	6%	-17%	18%	-2%	?	?
C[C@@H]1[C@H](O)C[C@@]23COC(=O)C2=CCCC3[C@@]1(C)CCC1COC(=O)C1 (stereo partly specified)	5%	0.0033µM*	8%	·	0.0026µM*	17%
CC1(c2cccc(Br)c2)NC(=O)N(CC(=O)Nc2ccc3c(c2)OCCO3)C1=O (stereo unspecified)	0%	·	8%	·	·	-11%
O=C(C1CCN(c2ncnc3c2nc2n3CCCCC2)CC1)N1CCN(c2ccccc2F)CC1	-13%	-1%	23%	-8%	4%	5%
Cc1ccc(-n2c(SCC(=O)N/N=C/c3c(C)nn(-c4ccccc4)c3C)nc3ccccc3c2=O)cc1	·	-8%	-3%	?	?	?
COC(=O)C1=C(C)N(Cc2ccc(OC)c(OC)c2)C(=O)C1	23%	13µM*	-7%	18%	?	13%
Cc1ccc(NC(=O)C2CCCN2C(=O)OCc2ccccc2)cc1F (stereo unspecified)	3%	7%	15%	-6%	?	?
Cc1ccc2cc(C(c3nnnn3Cc3ccccc3)N3CCc4ccccc43)c(=O)[nH]c2c1 (stereo unspecified)	4%	·	0%	0%	6.6µM*	?
COc1cccc(/C=C/C(=O)OCC(=O)Nc2nnc(-c3ccccc3)o2)c1	2%	26%	42%	·	?	-6%
COc1ccc(NC(=O)CS(=O)(=O)c2cn(CC(=O)N3CCOCC3)c3ccccc23)cc1OC	1%	-23%	3%	-1%	7.4µM*	12%
CCC(CC)C(=O)N1N=C(c2ccc(NS(C)(=O)=O)cc2)CC1c1ccc(C)cc1 (stereo unspecified)	-1%	?	-11%	11%	5.2µM*	?
COC1=C(Nc2ccc(C)cc2)C(=O)c2ccccc2C1=O	-24%	2.3µM*	10µM*	-5%	1.2µM*	?
CCCc1cc(C(=O)Nc2ccc(CC)cc2)no1	-14%	186%	21%	-23%	?	-16%
O=C(CSc1ccc([N+](=O)[O-])cn1)Nc1cc(C(F)(F)F)ccc1N1CCOCC1	1%	5.2µM*	-13%	-2%	-25%	·
COc1ccccc1CN(Cc1nc2ccccc2c(=O)[nH]1)C(=O)Nc1ccc(C)cc1	-3%	?	15%	-20%	·	-30%
CC(=O)N1CCN(c2ccccc2NC(=O)COc2cc(C)ccc2C(C)C)CC1	-5%	?	-6%	-18%	·	?
CCOC(=O)c1cnc2ccc(OC)cc2c1Nc1ccc(N2CCN(C)CC2)cc1	0%	1.7µM*	-29%	-2%	0.93µM*	?
CN(C)S(=O)(=O)c1ccc(NC(=O)CCCNC(=O)c2ccc(Cl)cc2)cc1	1%	23%	9%	3%	27%	0%
COc1cccc(CN2CC(C(=O)N(C)CC3CCOCC3)CCC2=O)c1 (stereo unspecified)	5%	10%	-8%	25%	18%	15%
